# Screens as filed in PubChem BioAssay.
# IL1B secr inh: qHTS for Inhibitors of Inflammasome Signaling: IL-1-beta AlphaLISA Primary Screen; THP-1 LPS/ATP IL-1B secretion, AlphaLISA, 16 h; stronger effect = lower value; activity change, % at 57.5 µM; 4.7% of 360,000 active; AID 743279, 2014; in the data active = activity change below about -50%; inconclusive = mostly about -30% to -49%
#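 Secreted IL-1B measured by AlphaLISA bead assay after 16 h compound exposure of THP-1 cells; compounds (final up to 57.5 uM) added 1 h before LPS (250 ng/mL) and ATP (1.25 mM) stimulation; lower signal means less secretion.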
# TDP1 cell noCPT: qHTS for Inhibitors of human tyrosyl-DNA phosphodiesterase 1 (TDP1): qHTS in cells in absence of CPT; Potency, µM (doses to about 46.2 µM), hits mostly inhibitors; AID 686978, 2013; 15% of 420,000 active; DT40 Tdp1-/- hTDP1 cells, no CPT, ATP luminescence, 48 h; also: nearly all actives have a fitted effect of over 55% in size
#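 Growth of hTDP1-complemented DT40 Tdp1-knockout cells is measured by ATP luminescence after at least 48 hr compound exposure at 37 °C, with DMSO substituting for the 20 nM CPT used in the parallel screen.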
# HT1080 IDH1KD tx: qHTS for induction of synthetic lethality in tumor cells producing 2HG: qHTS for the HT-1080-IDH1KD cell line. HT-1080 IDH1 knockdown viability, ATP luminescence, 48 h. Potency, µM (titrated, usually from 46.1 µM), hits mostly cytotoxic. 2% of 360,000 active
#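 HT-1080-IDH1KD cells (IDH1 knocked down), 750/well in RPMI with 5% FBS, treated with compound 48 h at 37 degrees C. Viability by CellTiter-Glo luminescence, normalised to DMSO and no-cell wells; concentration-response curves classed.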
# uPA surface inh: qHTS for Inhibitors of Cell Surface uPA Generation; cell surface uPA generation assay, qHTS; Potency, µM (series often up to 38.3 µM), hits mostly inhibitors; 0.31% of 330,000 active; AID 540303, 2011; active = well fitted inhibition curve with a large enough effect; inconclusive = small, poorly fitted or top-dose-only effect; inactive = no such curve, though single readings can be large or run the other way; tested in mouse RAW 264.7 cells; also: nearly all actives have a fitted effect of over 55% in size
# TDP1 cell CPT: qHTS for Inhibitors of human tyrosyl-DNA phosphodiesterase 1 (TDP1): qHTS in cells in presence of CPT. Potency, µM (titrated, usually from 46.2 µM), actives largely listed as inhibitors. chicken DT40 Tdp1-/-;hTDP1 cells + 20 nM CPT, ATP luminescence, 48 h. 12% of 420,000 active; also: nearly all actives have a fitted effect of over 55% in size
#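 Chicken DT40 Tdp1-/- cells stably complemented with human TDP1 were seeded at 400 cells/well in medium containing 20 nM camptothecin, exposed to pin-transferred compounds, and grown at 37 °C for at least 48 hr. Viability was read as ATP luminescence.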
# HT1080-NT tox: qHTS for induction of synthetic lethality in tumor cells producing 2HG: qHTS for the HT-1080-NT fibrosarcoma cell line | 1.6% of 360,000 active | HT-1080-NT fibrosarcoma viability, CellTiter-Glo ATP luminescence, 48 h | AID 686970, 2013 | Potency, µM (series often up to 46.1 µM), hits mostly cytotoxic;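 also: NT is the 2HG producing partner of a matched IDH1 knockdown line; nearly all actives have a fitted effect of over 55% in size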
#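 Compounds were tested in concentration-response format on HT-1080-NT cells for 48 hours at 37 degrees C. Cell viability came from CellTiter-Glo luminescence; curves were classified by r2, response magnitude and activity.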
# Numbers stand for hits; n = inactive; u = inconclusive; x = not tested or not shown. An excerpt weighted towards active compounds, which were near 19% of everything screened. Unless noted, calls follow the shape of the dose curve; as a rule, active = well fitted curve in the direction sought with a large enough effect; inconclusive = small, poorly fitted or top-dose-only effect, or another doubt; inactive = no such curve, though single readings can be large; an effect the other way counts as inactive or inconclusive.
SMILES,IL1B secr inh,TDP1 cell noCPT,HT1080 IDH1KD tx,uPA surface inh,TDP1 cell CPT,HT1080-NT tox
O=C(NCCc1c[nH]c2ccccc12)c1cc2sccc2n1Cc1ccccc1,n,21µM,n,n,23µM,n
O=C(Nc1cc(S(=O)(=O)N2CCCC2)ccc1Cl)c1cc(F)c(F)c(F)c1F,-99.2,n,n,n,n,n
COc1ccc(CN(C)CC(O)COc2ccc(C(=O)c3ccccc3)cc2)c(OC)c1OC (stereo not drawn),-67,16µM,u,n,u,21µM
CCCNC(=O)c1ccc2c(=O)c(O)c(-c3ccc(C)cc3)[nH]c2c1,n,u,n,u,u,n
COc1ccc(C(=O)Nc2ccccc2C(=O)NCc2cccnc2)cc1,n,u,u,7.08µM,14.6µM,u
Cc1cccc(C)c1-n1nnnc1C1c2ccccc2C(=O)N1CCCN1CCOCC1 (stereo not drawn),n,n,n,x,n,n
CC(=O)c1ccc(-c2cnc3c(NC=O)cc(-c4ccccc4Oc4ccccc4)cn23)cc1,n,20.6µM,u,x,u,u
C=CCn1c(=O)c2c3c(sc2n2c(Nc4ccc(OC)cc4)nnc12)CCCC3,-71,8.2µM,n,n,9.2µM,n
COc1ccc(C)cc1NC(=O)c1cc(C2CC2)nc2c1c(C)nn2C1CCS(=O)(=O)C1 (stereo not drawn),n,u,n,n,u,n
CCCc1cc(=O)oc2c(C)c(OCC(=O)NCCCN3CCOCC3)ccc12,n,n,n,n,n,n
CCc1ccccc1OCC(=O)Nc1cccc(S(=O)(=O)NC2=NCCCCC2)c1,u,u,n,n,18.4µM,n
CCC(=O)NCCSc1c[nH]c2ccccc12,n,n,n,n,n,n
Cc1c(Br)c([N+](=O)[O-])nn1CC(=O)Nc1ccc(C(C)C)cc1,n,u,23.1µM,n,u,n
Cc1cc(S(=O)(=O)c2ccc([N+](=O)[O-])cn2)ccc1Br,-106,0.33µM,3.7µM,n,0.33µM,2.3µM
COc1ccc(NC(=O)C(c2cccc3ccccc23)n2c(=O)c(-c3ccco3)nc3ccccc32)cc1 (stereo not drawn),n,n,n,x,u,n
Clc1ccc2c(N3CCCC3)ccnc2c1,n,u,n,n,u,n
CC(C)CC(=O)Nc1ccc(Nc2ccccc2)cc1,n,n,n,n,n,n
COc1ccc(NC(=O)c2ccc3c(c2)OCO3)cc1Cl,n,n,n,n,n,n
CCOc1ccc(CN2CCN(Cc3cc4c(cc3Cl)OCO4)CC2CCO)cc1 (stereo not drawn),-60,16µM,n,n,u,u
Cc1nc2c(sc(=S)n2Cc2ccco2)c(=O)n1CC(=O)Nc1cc(F)ccc1F,n,u,n,n,12µM,n
CCOC(=O)C1=C(C)N(Cc2ccccc2)C(=O)NC1c1ccccc1OS(=O)(=O)c1ccccc1[N+](=O)[O-] (stereo not drawn),u,9.2µM,n,n,10µM,n
CNc1ccccc(C(=O)/C=C/c2ccccc2OC)c1=O,-104.2,14.6µM,n,n,18.4µM,n
CC(=O)c1cc(-c2ccccc2)n(CCC(=O)Nc2ccc(C(C)C)cc2)c1C,x,5.8µM,x,x,8.2µM,x
CCN1CCN(Cc2nc3cc(NC(=O)COc4ccc([N+](=O)[O-])cc4)ccc3n2C)CC1,n,n,n,n,u,n
CSCC[C@H](NC(=O)[C@H](Cc1ccccc1)NC[C@@H](NC[C@@H](N)CS)C(C)C)C(=O)O,x,u,x,x,n,x
SMILES,IL1B secr inh,TDP1 cell noCPT,HT1080 IDH1KD tx,uPA surface inh,TDP1 cell CPT,HT1080-NT tox
COc1cc(-c2cc3nc(NCCc4ccc(S(N)(=O)=O)cc4)ccn3n2)cc(OC)c1OC,-50,21µM,n,x,23µM,n
COc1ccc(C(=O)Nc2ccccc2-c2ccccc2)cc1Cl,u,u,n,n,u,n
Cc1nn(CC(=O)Nc2c(F)c(F)cc(F)c2F)c(=O)c2cccn12,n,n,n,n,n,n
Cc1noc(C)c1C(=O)N1CCC[C@@]2(CCN(Cc3ccccc3)C2)C1,x,n,x,x,n,x
Cc1ccc(Nc2cc(C)c(C#N)c3nc4ccccc4n23)c(C)c1,x,13µM,x,x,14.6µM,x
CCOc1ccc(C2C(C(N)=O)=C(C)Nc3nc(-c4ccc(OC)cc4)nn32)cc1 (stereo not drawn),x,n,x,x,n,x
COc1cc(OC)c2nc(-c3cc4c(c(OC)c3)OCCN(C(=O)CC3NC(=O)c5ccccc53)C4)cc(C)c2c1 (stereo not drawn),x,23µM,x,x,u,x
CCN1CCCC1CNC(=O)c1cc(COc2ccc(C)c(C)c2)on1 (stereo not drawn),n,n,u,n,n,n
CC1(C)CC(=O)C2=C(C1)NC(Nc1nc3ccccc3o1)=NC2c1cccc(O)c1 (stereo not drawn),x,u,x,x,n,x
CCC1CCCCN1CC(=O)N1CCCc2c1c(=O)oc1ccc(OCc3ccccc3)cc21 (stereo not drawn),x,10µM,x,x,15µM,x
CCOC(=O)c1c(NC(=O)C(=O)N/N=C/c2ccc(O)c(OC)c2)sc2c1CCCCC2,n,23.1µM,n,n,u,n
S=C(NCc1ccco1)Nc1ccc(Oc2ccc(Cl)cc2)cc1,-90.5,u,u,n,u,u
Cc1ccc(-c2nc(S(=O)(=O)c3ccc(Cl)cc3)c(N3CCCCC3)o2)cc1,x,u,x,x,n,x
CCn1c(SCc2c(F)cccc2Cl)nc(=O)c2c(C(=O)OC)cc(C3CC3)nc21,x,u,x,x,n,x
CCOC(=O)C1=C(C)N(C[C@@H]2CC[C@@H](Cc3ccc4cc(OC)ccc4c3)O2)C(=O)NC1c1ccccc1 (stereo partly drawn),n,u,n,u,21µM,n
N#CC1=C(N)OC2=C(CCc3ccccc32)C1c1ccccc1Cl (stereo not drawn),-73.0,4.61µM,4.61µM,n,4.61µM,7.31µM
CC(=O)c1c(C)n(CCc2ccc(Cl)cc2)c2ccc(O)cc12,n,n,n,n,n,n
CCc1cc2c(=O)c(-c3nc4ccccc4n3C)coc2c(CN2CCCCC2)c1O,n,u,n,n,u,n
Cc1ccc(S(=O)(=O)c2c(C)cc(C)nc2N2CCOCC2)cc1,n,n,n,n,n,n
COc1ccc(N2CCN(C(=O)Cc3ccc(Cl)cc3)CC2)cc1,n,u,n,n,n,n
O=C(NCCCCc1ccccc1)NC[C@@H]1CC[C@@H](Cc2ccc(-c3ccccc3)cc2)O1,n,14.6µM,n,n,16.4µM,n
